Screening data (PubChem BioAssay)
Sampled rows, rich in hits. Any-hit rate of the full collection: about 7.5%.
NPC1 promoter act = activators of NPC1 promoter | Huh7 NPC1 promoter luciferase reporter, 24 h | Potency, µM (top dose mostly 9.22 µM), for inactives: top-dose activation, hits mostly activators | 320,000 tested, 2.4% active | AID 485313; also: % of control where 0% means no effect; nearly all actives have a fitted effect of over 60% in size
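Huh7 cells stably carrying NPC1 promoter–luciferase, plated in Opti-MEM with 10% FBS for 2 h, were exposed to compound in DMSO for 24 h at 37 °C; luciferase reagent was added for 10 min and luminescence read.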
FLuc modulator = counter-screen for miR-21 project: firefly luciferase inhibitors or activators; P08659; purified FLuc, Km substrates, luminescence inhibition; 360,000 tested, 6.9% active; Potency, µM (series often up to 57.5 µM), for the others: at the top dose activity change, negative = inhibition, hits mostly inhibitors;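 also: plate controls were vehicle for no effect and reference inhibitor for full effect; nearly all actives have a fitted effect of over 55% in size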
Target sequence (P08659 whole entry, looked up): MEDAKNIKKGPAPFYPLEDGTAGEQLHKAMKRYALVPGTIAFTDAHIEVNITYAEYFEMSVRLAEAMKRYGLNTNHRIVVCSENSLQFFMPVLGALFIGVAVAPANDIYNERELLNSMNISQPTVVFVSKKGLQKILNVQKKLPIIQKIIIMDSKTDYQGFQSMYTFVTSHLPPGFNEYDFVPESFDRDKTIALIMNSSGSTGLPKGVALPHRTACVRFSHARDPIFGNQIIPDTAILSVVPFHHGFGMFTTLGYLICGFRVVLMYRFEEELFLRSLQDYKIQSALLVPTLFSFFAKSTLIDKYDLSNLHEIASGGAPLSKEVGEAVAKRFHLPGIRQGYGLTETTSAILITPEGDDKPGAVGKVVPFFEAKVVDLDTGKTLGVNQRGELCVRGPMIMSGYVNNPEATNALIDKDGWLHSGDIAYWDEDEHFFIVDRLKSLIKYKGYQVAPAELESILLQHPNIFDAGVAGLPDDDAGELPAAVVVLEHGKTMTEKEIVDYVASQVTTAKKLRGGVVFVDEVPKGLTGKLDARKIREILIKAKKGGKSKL
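Purified P. pyralis luciferase, 10 nM final, with Km-level 10 uM D-luciferin and 10 uM ATP in 50 mM Tris acetate pH 7.5, 10 mM Mg acetate, 0.01% Tween-20, 0.05% BSA; 6-point qHTS titration about 60 µM downward; luminescence read.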
Rab9 promoter act = activates the Rab9 promoter; Huh7 Rab9 promoter-luciferase reporter, luminescence, 24 h; Potency, µM (titrated, usually from 9.22 µM), inactives show top-dose activation, negative = inhibition, hits mostly activators; 320,000 tested, 2.8% active; AID 485297; also: % of control where 0% means no effect; nearly all actives have a fitted effect of over 60% in size
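Huh7 cells stably carrying a Rab9 promoter-luciferase reporter, 1500 cells per well in OP-MEM I with 10% FBS, treated with compound 24 hours at 37C. Luciferase activity read by luminescence after 10 minutes with Amplite reagent.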
SMN2 splice up = SMN2 splice variant enhancement; HEK293 SMN2-luciferase splicing reporter, luminescence, 30-36 h; Potency, µM (top dose mostly 46.1 µM), inactives show at the highest dose activity change, positive = activation, usual class: activators; 210,000 tested, 2.8% active; also: % of control where 0% means no effect; nearly all actives have a fitted effect of over 55% in size
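qHTS luciferase splicing reporter: luminescence rises when SMN2 exon 7 is included in transfected HEK293 cells. Compound exposure lasted 30-36 h at 37C, with 4.5 mM final sodium butyrate as control, followed by a ONE-Glo read.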
ELG1 genotoxic = induces genotoxicity in HEK293T cells with luciferase-tagged ELG1; HEK293T ELG1-luciferase reporter, luminescence, 16 h; Potency, µM (doses to about 46 µM), for the others: at the top dose activity change, positive = activation, most hits filed as activators; 330,000 tested, 1.3% active; also: % of control where 0% means no effect; nearly all actives have a fitted effect of over 60% in size
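Step 1: seed 2,000 HEK293T ELG1-luciferase cells per well. Step 2: add compound or DMSO, incubate 16 hr at 37 °C. Step 3: ONE-Glo, 30 min at room temperature, read luminescence.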
Luc counter = counter-screen: inhibitors of Kinase-Glo firefly luciferase; Potency, µM (top dose mostly 38.3 µM), for the others: at the top dose activity change, negative = inhibition, usual class: inhibitors; 200,000 tested, 0.28% active; AID 1379; Kinase-Glo luciferase, ATP luminescence, 8 min; also: % is scaled to controls: 0 for no effect and ±100 for the full control effect; nearly all actives have a fitted effect of over 60% in size
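Compounds were added to a substrate mix at pH 7.2 (50 mM imidazole, 10 uM ATP, within the enzyme's linear range), followed by Kinase-Glo detection reagent; luminescence was measured after 8 minutes at ambient temperature.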
An asterisk follows results filed as active; [ ] = remark or other dose. Calls follow the shape of the dose curve; as a rule, active = well fitted curve in the direction sought with a large enough effect; inconclusive = small, poorly fitted or top-dose-only effect, or another doubt; inactive = no such curve, though single readings can be large; an effect the other way counts as inactive or inconclusive. Potency is read from the fitted curve at half-maximal effect.

Screening COc1cc(C2Nc3ccccc3C(=O)N2c2ccc3c(c2)OCCO3)ccc1OCC(C)C (stereo not given) returned NPC1 promoter act 1µM*, FLuc modulator 15µM*, Rab9 promoter act 0.56µM*, SMN2 splice up 3.2µM*, ELG1 genotoxic 1.8µM* and Luc counter 0%.
Screening CC(/C=N/NC(=O)c1nnn(-c2nonc2N)c1C(C)C)=C\c1ccccc1 returned NPC1 promoter act inconclusive, FLuc modulator 1.5µM*, Rab9 promoter act inconclusive and ELG1 genotoxic 3%.
Screening CCOc1cccc(C(=O)Nc2ccc3c(c2)OCCO3)c1 returned NPC1 promoter act inconclusive, FLuc modulator 1.5µM*, Rab9 promoter act inconclusive and ELG1 genotoxic 2.3µM*.
CCOc1ccc(OC(=O)c2cn(-c3ccc(C)cc3)c(=O)c3ccccc23)cc1 was read as FLuc modulator 4%.
For CCN(CC)c1nn2c(=O)c(C(=O)NCc3ccc(OC)cc3OC)cnc2s1 the results were FLuc modulator -5%.
Cc1nc(SCCC(=O)O)c2cc(-c3ccccc3)sc2n1 was read as NPC1 promoter act -7%, FLuc modulator 0.67µM*, Rab9 promoter act -12% and ELG1 genotoxic 15%.
`Nn1c(-c2cccs2)nc2sc3c(c2c1=O)CCCC3` gave NPC1 promoter act 1%, FLuc modulator 2.4µM*, Rab9 promoter act 6.3µM*, SMN2 splice up 6.3µM*, ELG1 genotoxic 2.3µM* and Luc counter -11%.
COc1ccc2c(c1)C(=O)[C@H](OC(=O)Nc1ccc(OC(F)F)cc1)[C@@H](c1ccc(OC)c(Br)c1)O2 was read as SMN2 splice up 0% and Luc counter 0%.
Screening COc1ccc(/C=N/NC(=O)c2cc3c(OC)ccc(OC)c3[nH]2)cc1O returned NPC1 promoter act -19%, FLuc modulator 11µM*, Rab9 promoter act -6% and ELG1 genotoxic -5%.
CCOC(=O)c1ccc2nc3c(cc2c1)CCS3 was read as NPC1 promoter act inconclusive, FLuc modulator 19µM*, Rab9 promoter act 19%, SMN2 splice up 11%, ELG1 genotoxic inconclusive and Luc counter 0%.
For COc1cccc(/C=N/Nc2nc3ccccc3n3cnnc23)c1 the results were NPC1 promoter act -1%, FLuc modulator -6%, Rab9 promoter act -7%, SMN2 splice up -6%, ELG1 genotoxic -1% and Luc counter -2%.
For N#C/C(=C/c1ccc(O)cc1)c1nc(-c2ccc(-c3ccccc3)cc2)cs1 the results were FLuc modulator -17% and SMN2 splice up -3%.
`COc1ccc(N=Nc2n(C)c3ccccc3[n+]2C)cc1` gave NPC1 promoter act 0.71µM*, FLuc modulator 0.076µM*, Rab9 promoter act inconclusive and ELG1 genotoxic 0.92µM*.
Screening Cc1nn2c(-c3ccco3)ccnc2c1-c1ccc(Br)cc1 returned FLuc modulator 9.5µM* and SMN2 splice up 12%.
CCCCOC(=O)Nc1nc2ccc(OC)cc2s1 was read as NPC1 promoter act 25%, FLuc modulator inconclusive, Rab9 promoter act 19%, SMN2 splice up 21%, ELG1 genotoxic inconclusive and Luc counter -2%.
For COc1ccc(C(=O)NCc2nnc(SCC(=O)Nc3ccc(F)cc3)n2-c2ccccc2)cc1 the results were FLuc modulator -9% and SMN2 splice up 3%.
Screening CCn1c(SCC(=O)Nc2ccccc2OC)nc2ccccc2c1=O returned NPC1 promoter act 1%, FLuc modulator 0%, Rab9 promoter act -5%, SMN2 splice up -16%, ELG1 genotoxic -24% and Luc counter -2%.
`c1ccc2c(c1)Cn1c-2nc2ccccc21` gave NPC1 promoter act 1.4µM*, FLuc modulator 6µM*, Rab9 promoter act 1.1µM*, SMN2 splice up 10µM*, ELG1 genotoxic inconclusive and Luc counter 11µM*.
For COc1ccc(C(c2c(O)cc(C)n(Cc3ccco3)c2=O)N2CCCCC2)cc1OC (stereo not given) the results were FLuc modulator 2%.
For COC(=O)C1(C(=O)OC)C[C@@H]2CON=C2[C@H]1c1ccccc1 the results were SMN2 splice up 3% and Luc counter 1%.
For C=CCNC(=S)NNC(=O)c1cc(-c2cccnc2)nc2ccccc12 the results were NPC1 promoter act 0%, FLuc modulator 9.5µM*, Rab9 promoter act 6% and ELG1 genotoxic 3%.
`C=CCOc1ccc(/C(O)=C2/C(=O)C(=O)N(CCCn3ccnc3)C2c2ccco2)cc1` (stereo not given) gave NPC1 promoter act 16%, FLuc modulator -18%, Rab9 promoter act inconclusive, SMN2 splice up 10%, ELG1 genotoxic 6% and Luc counter -2%.
Screening O=C(OCc1nnc(-c2ccccc2)o1)c1cccnc1Cl returned NPC1 promoter act -3%, FLuc modulator inconclusive, Rab9 promoter act 11%, SMN2 splice up 5%, ELG1 genotoxic 10% and Luc counter 0%.
Fc1ccc(-c2cn3cc(Cc4ccccc4Cl)sc3n2)cc1 was read as FLuc modulator 0.48µM* and SMN2 splice up 2.2µM*.
Screening CCC(C(=O)NCc1ccccc1)n1nc(C)c2sc3ccccc3c2c1=O (stereo not given) returned FLuc modulator 2%.
For O=C(/C=C/c1ccccc1O)c1ccco1 the results were NPC1 promoter act -7%, FLuc modulator 17µM*, Rab9 promoter act 7% and ELG1 genotoxic inconclusive.
`Cn1cc(C(=O)C(=O)N2CCc3ccccc32)c2ccccc21` gave NPC1 promoter act 3.2µM*, FLuc modulator 1%, Rab9 promoter act 2.8µM* and ELG1 genotoxic inconclusive.
For Cc1csc(NC(=O)c2ccc(S(C)(=O)=O)cc2)n1 the results were NPC1 promoter act inconclusive, FLuc modulator inconclusive, Rab9 promoter act inconclusive, SMN2 splice up -16%, ELG1 genotoxic -20% and Luc counter -4%.
For O=C(Oc1ccccc1-c1csnn1)c1cccs1 the results were NPC1 promoter act -1%, FLuc modulator 0%, Rab9 promoter act 1%, SMN2 splice up 0%, ELG1 genotoxic -1% and Luc counter -1%.
For O=c1cc(-c2ccccc2)[nH]n1-c1ccc([N+](=O)[O-])cc1 the results were NPC1 promoter act 20%, FLuc modulator 15µM*, Rab9 promoter act inconclusive, SMN2 splice up -9%, ELG1 genotoxic -2% and Luc counter -6%.
`CNC(C)C#Cc1ccc2oc3cccc(OC)c3c(=O)c2c1` (stereo not given) gave NPC1 promoter act 24%, FLuc modulator 15µM*, Rab9 promoter act inconclusive and ELG1 genotoxic inconclusive.
